Screens: PubChem BioAssay, National Center for Advancing Translational Sciences (NCATS)
Luc counter: Kinase-Glo luciferase inhibition (counter-screen); Kinase-Glo luciferase, ATP luminescence, 8 min; Potency, µM (highest dose often 38.3 µM), most hits filed as inhibitors; Q27757; hit rate 0.28% among 200,000; further: nearly all actives have a fitted effect of over 60% in size
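Recombinant Kinase-Glo luciferase, 10 uM ATP (linear range), luciferin; imidazole pH 7.2 / KCl / MgCl2 / Tween / BSA buffer; 8 min RT; luminescence.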
RORgamma inh: blocks mouse ROR gamma transcriptional activity. P51450. Drosophila S2 Gal4-RORgamma UAS-luciferase reporter, 20 h. Potency, µM (titrated, usually from 53.6 µM), actives largely listed as inhibitors. hit rate 5.4% among 310,000. AID 2551; further: nearly all actives have a fitted effect of over 60% in size
Target sequence (P51450 whole entry, looked up, the tested form may be a part): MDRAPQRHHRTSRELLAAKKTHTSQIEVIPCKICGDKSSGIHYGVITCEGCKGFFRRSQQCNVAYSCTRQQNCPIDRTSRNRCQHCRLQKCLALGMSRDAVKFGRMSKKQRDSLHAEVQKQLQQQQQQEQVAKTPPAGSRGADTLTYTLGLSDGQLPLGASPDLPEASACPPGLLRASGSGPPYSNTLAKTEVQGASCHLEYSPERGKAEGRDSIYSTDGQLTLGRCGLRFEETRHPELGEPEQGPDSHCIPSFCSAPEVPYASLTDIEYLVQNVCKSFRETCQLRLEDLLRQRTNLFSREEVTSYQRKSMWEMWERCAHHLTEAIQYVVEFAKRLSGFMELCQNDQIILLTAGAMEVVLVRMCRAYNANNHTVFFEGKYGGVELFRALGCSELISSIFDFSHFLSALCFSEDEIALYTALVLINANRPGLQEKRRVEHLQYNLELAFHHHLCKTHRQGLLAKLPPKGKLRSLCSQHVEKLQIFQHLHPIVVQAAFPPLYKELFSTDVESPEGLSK
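In this cell-based reporter format, copper sulfate (700 uM final) drives Gal4–ROR gamma fusion expression from a metallothionein promoter in Drosophila Schneider cells; compounds preincubated 1 hr, reporter read after 20 hr at ambient temperature.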
Gal4-VP16 FLuc: Gal4-VP16 reporter inhibition counter-screen; Potency, µM (doses to about 53.6 µM), hits mostly inhibitors; hit rate 3.5% among 310,000; AID 2546; Drosophila S2 Gal4-VP16 UAS-luciferase, luminescence, 20 h;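 further: Gal4-VP16 expression switched on by copper sulfate through the metallothionein promoter; nearly all actives have a fitted effect of over 50% in size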
A number is an active result; . = inactive; ? = inconclusive; / = no result shown; ! = not confirmed by another sample; [ ] = another dose, or the depositor's remark. A selection: hits, their analogues and other compounds. The true share with any hit is near 6.2%. The call rests on the fitted dose curve; in most records, active means well fitted curve in the direction sought with a large enough effect; inconclusive means small, poorly fitted or top-dose-only effect, or another doubt; inactive means no such curve, though single readings can be large; an effect the other way counts as inactive or inconclusive.

SMILES	Luc counter	RORgamma inh	Gal4-VP16 FLuc
Cc1ccc(-c2n[nH]c(=S)n2-c2ccccc2)cc1	.	?	?
c1ccc(N2CCCC3(CCNCC3)C2)nc1	.	.	.
CCOP(=O)(OCC)C(NC(=O)c1ccccc1)=C(Cl)Cl	.	.	.
CCOC(=O)c1cccc(NS(=O)(=O)c2ccc(NC(C)=O)cc2)c1	.	?	5µM
COc1ccc(C2=NCC(=S)Nc3ccc(Cl)cc32)cc1Cl	.	2.8µM	8.9µM
ClCBr	/	.	.
O=C(O)[C@H](Cc1cnc[nH]1)N1C(=O)c2ccccc2C1=O	.[7.66 µM]	/	/
CCCCCC1CC(CC(=O)NC(=S)Nc2ccc([N+](=O)[O-])cc2)C(=O)O1 (configuration not stated)	.	71µM	?
Cc1cccc2c1=NC(=O)/C(=C/c1c(O)[nH]c(=O)[nH]c1=O)C=2	.	.	.
N#CCCCC[N+]12CN3CN(CN(C3)C1)C2	.[7.66 µM]	/	/
CC(=O)O[C@H]1C(=O)[C@@]2(C)C([C@H](OC(=O)c3ccccc3)[C@]3(O)C[C@H](OC(=O)[C@H](O)[C@@H](NC(=O)c4ccccc4)c4ccccc4)C(C)=C1C3(C)C)[C@]1(OC(C)=O)CO[C@@H]1C[C@@H]2OC(=O)[C@H](C)NC(=O)c1ccc(-c2c3ccc(=O)cc-3oc3cc(O)ccc23)c(C(=O)O)c1 (some centres not stated)	.	.[10 µM]	.[10 µM]
CC(Cl)CCl (configuration not stated)	/	.	.
CC(C)(C)NC(=S)/N=C(\N)N[N+](=O)[O-]	.	10µM	?
CCn1c(O)c(/C=N/NC(=O)c2ccccc2)c(=O)[nH]c1=S	/	7.1µM	?
NC(=O)CI	.	/	/
O=C(Nc1cccc(Cl)c1)N1C[C@H]2C[C@@H](C1)c1cccc(=O)n1C2	/	.	.
CC(N)C(O)c1ccc(O)c(O)c1 (configuration not stated)	.	.	.
CCOC(=O)C1=C(NC(=S)NC(=O)c2ccccc2)c2ccccc2CC12CCCC2	.	3.2µM	4.5µM
O=C(O)c1cc(O)c(O)c(O)c1	.	10µM!	?
c1ccc(C2(c3ccccc3)CC2C2=NCCN2)cc1 (configuration not stated)	/	.	.
COc1cc2c(cc1OC)[C@@]13CCN4C=C5CCO[C@H]6CC(=O)N2[C@@H]1C6[C@H]5C[C@H]43 (some centres not stated)	.[7.66 µM]	/	/
Cc1cc(C(=O)Nc2ccc(CC(=O)O)cc2)c(C)o1	/	11µM	?
COc1ccc(CN2C(=O)NC(=O)/C(=C\c3ccco3)C2=O)cc1	.	.	.
CCCOc1ccc(C(=O)NC(=S)N2C[C@H]3C[C@H](C2)c2cccc(=O)n2C3)cc1	/	8.9µM	?
Cc1ccc(N=C=O)cc1N=C=O	/	?	.
SMILES	Luc counter	RORgamma inh	Gal4-VP16 FLuc
COc1ccc(C(=O)OC2CCN(C)CC2)cc1	.	13µM	.
O=C1CN=C(c2ccc[nH]2)c2cc(Cl)ccc2N1	/	.	.
c1cnc(N2CCC3(CCNCC3)CC2)nc1	.	.	.
CC1=C2C(=O)C3C(CC=C4C[C@@H](O)CC[C@@]43C)[C@@H]2CC[C@]12O[C@@H]1C[C@H](C)CN[C@H]1C2C (some centres not stated)	/	.	.
COC(=O)[C@@H]1C[C@H](OC(C)=O)C(=O)[C@H]2[C@@]1(C)CC[C@H]1C(=O)O[C@H](c3ccoc3)C[C@]21C	.	.	.
O=C(Nc1ccccc1[N+](=O)[O-])c1ccc(S(=O)(=O)N2CCCC2)cc1	/	?	.
CCn1nc(-c2cccs2)nc2c(=O)n(C)c(=O)nc1-2	.	0.79µM	1.3µM
O=C(Nc1cccc(F)c1)N1CC2(CCNCC2)C1	.	.	.
CCOC(=O)c1cccc([P+](=O)O)c1	.	.	.
CC(=O)Nc1ccc([As](=O)(O)c2ccc([N+](=O)[O-])cc2)cc1	/	.	.
COc1cccc(C(=O)C2CCCN(Cc3cnn(C(C)C)c3)C2)c1 (configuration not stated)	.	.	.
c1ccc([Se]c2c(-c3ccccc3)[se]c3ccccc23)cc1	.	.	.
O=c1[nH]c(=S)n(-c2ccc(Cl)cc2)c(O)c1C=Nc1ccc(N2CCOCC2)cc1	.	?	.
CCC(=O)CCCCC[C@@H]1NC(=O)[C@H]2CCCCN2C(=O)[C@H]([C@@H](C)CC)NC(=O)[C@H](Cc2cn(OC)c3ccccc23)NC1=O	/	.	.
O=C(N/N=C/c1c(O)n(Cc2ccco2)c(=O)[nH]c1=O)c1ccccc1	/	?	.
Cc1occc1C(=O)Nc1ccccc1	/	.	.
C/C(O)=C(/C#N)C(=O)Nc1cc(Br)ccc1Br	.	.	.
CC(=O)N1CCN(c2ccc(OCC3CO[C@@](Cn4ccnc4)(c4ccc(Cl)cc4Cl)O3)cc2)CC1 (some centres not stated)	.	.	?
c1ccc2c(c1)OC[C@@H](C1=NCCN1)O2	.	22µM!	.
c1nc(N2CC2)c2cnn([C@@H]3CCCCO3)c2n1	.[7.66 µM]	/	/
C[C@H](CCC(=O)O)C[C@H](C)C[C@H](C)C(=O)/C=C(\O)[C@H](C)C[C@H](C)C/C=C/[C@@H](C)[C@@H](O)[C@@H](C)[C@@H](O)C[C@@H]1CC[C@@](C)(C2CC[C@@](C)([C@@H](C)O)O2)O1 (some centres not stated)	.	?	6.3µM
C[N+]1(C)[C@@H]2CC(OC(=O)[C@@H](CO)c3ccccc3)C[C@@H]1[C@H]1O[C@H]12 (some centres not stated)	.[7.66 µM]	.[10 µM]	.
CN(C)C(=O)Cl	/	.	.
COc1cc2c(cc1OC)[C@@H]1C(=O)c3ccc4c(c3O[C@@H]1CO2)C[C@H](C(C)C)O4	/	.	.
COc1ccc(C(=O)NC(=S)N2C[C@H]3C[C@H](C2)c2cccc(=O)n2C3)cc1OC	/	.	.
SMILES	Luc counter	RORgamma inh	Gal4-VP16 FLuc
Cc1onc(-c2ccccc2)c1C(=O)Nc1ccc(S(=O)(=O)N2CCCC2)cc1	.	8.9µM	.
O=C1CCCC2C3CC(CN12)C1CCCCN1C3 (configuration not stated)	.	.	.
CCOC(=O)c1c(-n2c(C)cc(C=C3C(=O)NC(=S)NC3=O)c2C)sc2c1CCCC2	.	13µM	?
CCn1nc(/C=C/c2ccccc2)nc2c(=O)n(C)c(=O)nc1-2	.	.	.
Brc1ccccc1Cn1c(-c2cncs2)nc2ccccc21	.	6.3µM	.
CN1C2CC(=O)CC1C(O)C2 (configuration not stated)	/	.	.
Brc1cccc(-c2ccccc2)c1	/	.	.
N#CSCSC#N	/	1.1µM	0.45µM
CN(C)CCC(C#N)(c1ccccc1)c1ccccc1	.[7.66 µM]	/	/
S=C1CN=C(c2ccccc2)c2cc(Cl)ccc2N1	.	2µM	6.3µM
COCCCNC(=S)NCCCNc1nc2cc(C)cc(C)c2cc1C#N	.	6.3µM	?
S=C=Nc1cccc2ccccc12	/	6.3µM	13µM
NC[C@@H](O)CSP(=O)(O)O	.[7.66 µM]	/	/
